Assay results as given in paper PMC5540273 (PLoS ONE, 2017).

tested on: NEK9; conditions: concentration: 1 μM, replicates: in singlicate; n = 1
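Note: KINOMEscan kinase panel screen.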

Row | SMILES | %Inh
1 | Cc1ccc(C(=O)Nc2ccc(Nc3ccnc4cc(-c5ccccn5)ccc34)cc2O)cc1.Cl [GW440146] | 52%
2 | Cl.c1ccc(-c2n[nH]cc2-c2ccnc(-c3ccc(CN4CCOCC4)cc3)c2)nc1 [GW776245] | 0%
3 | Cn1cncc1-c1ccc2ncnc(Nc3ccc(OCc4ccccc4)cc3)c2c1 [GW320571] | 12%
4 | Clc1cc(Cl)cc(Nc2ccnc(Nc3cc(Cl)cc(Cl)c3)n2)c1 [GSK175726] | 7%
5 | Cc1cccc(-c2nc(-c3ccc(S(C)(=O)=O)cc3)sc2-c2ccnc(NCCc3ccccc3)c2)c1 | 0%
6 | Cc1cccc(-c2nc(Nc3ccncc3)c3ccccc3n2)n1 [GW855857] | 0%
7 | COc1ccc(Nc2nccc(-c3cccc(NC(=O)c4cc5cc(F)ccc5[nH]4)c3)n2)cc1 [GSK1229782] | 21%
8 | COc1cc2ncn(-c3cc(OCC4CCCO4)c(C(N)=O)s3)c2cc1OC (stereo not drawn) [GSK204607] | 0%
9 | COc1ccc(CNC(=O)NC2CCN(c3ccnc(Nc4cc(OC)c(OC)c(OC)c4)n3)C2)cc1 (stereo not drawn) [GSK1379748] | 15%
10 | CC(C)(C)c1ccc(C(=O)Nc2cn3cc(Cl)ccc3n2)cc1 | 0%
11 | O=C(Nc1n[nH]c2cc(-c3cccc(F)c3F)ccc12)C1CC1 [SB-733894] | 0%
12 | CCn1c(-c2ccccn2)nc2cnccc21 [SB-736398] | 0%
13 | Cn1ccc2ncnc(Oc3cccc(C(=O)Nc4ccccc4)c3)c21 | 0%
14 | Fc1cc(Cl)ccc1Nc1ccnc2cc(-c3ccc(CN4CCCCC4)o3)ccc12 [GW560116] | 0%
15 | O=S(=O)(c1ccc(-c2ccnc3[nH]ccc23)cc1)N1CCCC1 [GSK846226] | 28%
16 | CC(C)(C)c1ccc(C(=O)Nc2cn3cc(-c4cccnc4)ccc3n2)cc1 | 0%
17 | O=C(Nc1n[nH]c2nc(-c3nccs3)c(Br)cc12)C1CCCC1 [SB-742609] | 0%
18 | COc1ccc(Nc2nccc(NCCNC(=O)Nc3ccccc3F)n2)cc1 [GSK1379901] | 0%

Row | SMILES | %Inh
19 | O=C1NC(=O)C(N2CCc3ccccc32)=C1c1ccccc1Cl [SB-373598] | 13%
20 | O=C(Nc1ccccc1)Nc1cccc(Oc2ccc3nccn3n2)c1 | 36%
21 | COc1cc(Nc2nccc(N3CCC(NC(=O)Nc4cc(C)ccc4C)C3)n2)cc(OC)c1OC (stereo not drawn) [GSK1379762] | 32%
22 | COc1ccccc1CNC(=O)c1cc(C(=O)c2ccccc2C)c[nH]1 [GSK364507] | 15%
23 | COc1cc2ncnc(Nc3ccc4nc(-c5ccccc5)[nH]c4c3)c2cc1OC.Cl [GW282450] | 22%
24 | Cc1cccc(-c2nc(Nc3ccc4[nH]ncc4c3)c3ccccc3n2)n1 [GW857175] | 0%
25 | O=c1cc(N2CCOCC2)nc2n(Cc3cccc(Cl)c3Cl)ccn12 [GSK2286295] | 27%
26 | CN(C)CCN(C)C(=O)c1cc(-c2ccncc2)c(-c2ccc(Cl)c(O)c2)o1.Cl.Cl [SB-710397] | 0%
27 | COc1ccc2nc(-c3cccc(C)n3)nc(Nc3ccncc3)c2c1 [GSK204919] | 0%
28 | Cl.Oc1ccc(-c2nc(-c3ccccc3)[nH]c2-c2ccncc2)cc1 [SB-428218] | 0%
29 | Cn1ccc2ncnc(Oc3ccc(NC(=O)Nc4ccccc4)cc3)c21 | 0%
30 | COC(=O)c1c(-c2ccccc2)c2cc(C(=O)O)ccc2c(=O)n1Cc1ccccc1 | 0%
31 | CS(=O)(=O)c1ccc(-c2nc3n(c2-c2ccncc2)CCC3)cc1 [SKF-105942] | 0%
32 | NC(=O)c1nnc2ccccc2c1N | 0%
33 | Cc1cc(NCC(c2ccccc2)c2ccccc2)nc(NCc2ccc(C(F)(F)F)cc2)n1 [GW497681] | 0%
34 | O=C(Nc1ccc2c(c1)OCO2)NC1CCN(c2ccnc(Nc3ccc(F)cc3)n2)C1 (stereo not drawn) [GSK1379724] | 0%
35 | Cl.NC(=O)c1cccc(Nc2nccc(Nc3ccc(Oc4cccc(Cl)c4)c(Cl)c3)n2)c1 [GW659008] | 3%
36 | COC(=O)c1c(-c2ccccc2)c2cc(OC)ccc2c(=O)n1Cc1ccccc1 | 7%

tested on: T1, NIK; conditions: concentration: 1 μM, replicates: in singlicate; n = 1
T1 construct: gene MAP3K14

Row | SMILES | %Inh
37 | Cc1ccc(C(=O)Nc2ccc(Nc3ccnc4cc(-c5ccccn5)ccc34)cc2O)cc1.Cl [GW440146] | 11%
38 | Cl.c1ccc(-c2n[nH]cc2-c2ccnc(-c3ccc(CN4CCOCC4)cc3)c2)nc1 [GW776245] | 0%
39 | Cn1cncc1-c1ccc2ncnc(Nc3ccc(OCc4ccccc4)cc3)c2c1 [GW320571] | 0%
40 | Clc1cc(Cl)cc(Nc2ccnc(Nc3cc(Cl)cc(Cl)c3)n2)c1 [GSK175726] | 0%
41 | Cc1cccc(-c2nc(-c3ccc(S(C)(=O)=O)cc3)sc2-c2ccnc(NCCc3ccccc3)c2)c1 | 0%
42 | Cc1cccc(-c2nc(Nc3ccncc3)c3ccccc3n2)n1 [GW855857] | 0%
43 | COc1ccc(Nc2nccc(-c3cccc(NC(=O)c4cc5cc(F)ccc5[nH]4)c3)n2)cc1 [GSK1229782] | 50%
44 | COc1cc2ncn(-c3cc(OCC4CCCO4)c(C(N)=O)s3)c2cc1OC (stereo not drawn) [GSK204607] | 19%
45 | COc1ccc(CNC(=O)NC2CCN(c3ccnc(Nc4cc(OC)c(OC)c(OC)c4)n3)C2)cc1 (stereo not drawn) [GSK1379748] | 25%
46 | CC(C)(C)c1ccc(C(=O)Nc2cn3cc(Cl)ccc3n2)cc1 | 0%
47 | O=C(Nc1n[nH]c2cc(-c3cccc(F)c3F)ccc12)C1CC1 [SB-733894] | 0%
48 | CCn1c(-c2ccccn2)nc2cnccc21 [SB-736398] | 24%
49 | Cn1ccc2ncnc(Oc3cccc(C(=O)Nc4ccccc4)c3)c21 | 0%
50 | Fc1cc(Cl)ccc1Nc1ccnc2cc(-c3ccc(CN4CCCCC4)o3)ccc12 [GW560116] | 10%
51 | O=S(=O)(c1ccc(-c2ccnc3[nH]ccc23)cc1)N1CCCC1 [GSK846226] | 12%
52 | CC(C)(C)c1ccc(C(=O)Nc2cn3cc(-c4cccnc4)ccc3n2)cc1 | 20%
53 | O=C(Nc1n[nH]c2nc(-c3nccs3)c(Br)cc12)C1CCCC1 [SB-742609] | 33%
54 | COc1ccc(Nc2nccc(NCCNC(=O)Nc3ccccc3F)n2)cc1 [GSK1379901] | 9%

Row | SMILES | %Inh
55 | O=C1NC(=O)C(N2CCc3ccccc32)=C1c1ccccc1Cl [SB-373598] | 0%
56 | O=C(Nc1ccccc1)Nc1cccc(Oc2ccc3nccn3n2)c1 | 7%
57 | COc1cc(Nc2nccc(N3CCC(NC(=O)Nc4cc(C)ccc4C)C3)n2)cc(OC)c1OC (stereo not drawn) [GSK1379762] | 32%
58 | COc1ccccc1CNC(=O)c1cc(C(=O)c2ccccc2C)c[nH]1 [GSK364507] | 12%
59 | COc1cc2ncnc(Nc3ccc4nc(-c5ccccc5)[nH]c4c3)c2cc1OC.Cl [GW282450] | 23%
60 | Cc1cccc(-c2nc(Nc3ccc4[nH]ncc4c3)c3ccccc3n2)n1 [GW857175] | 11%
61 | O=c1cc(N2CCOCC2)nc2n(Cc3cccc(Cl)c3Cl)ccn12 [GSK2286295] | 32%
62 | CN(C)CCN(C)C(=O)c1cc(-c2ccncc2)c(-c2ccc(Cl)c(O)c2)o1.Cl.Cl [SB-710397] | 16%
63 | COc1ccc2nc(-c3cccc(C)n3)nc(Nc3ccncc3)c2c1 [GSK204919] | 0%
64 | Cl.Oc1ccc(-c2nc(-c3ccccc3)[nH]c2-c2ccncc2)cc1 [SB-428218] | 74%
65 | Cn1ccc2ncnc(Oc3ccc(NC(=O)Nc4ccccc4)cc3)c21 | 6%
66 | COC(=O)c1c(-c2ccccc2)c2cc(C(=O)O)ccc2c(=O)n1Cc1ccccc1 | 0%
67 | CS(=O)(=O)c1ccc(-c2nc3n(c2-c2ccncc2)CCC3)cc1 [SKF-105942] | 3%
68 | NC(=O)c1nnc2ccccc2c1N | 69%
69 | Cc1cc(NCC(c2ccccc2)c2ccccc2)nc(NCc2ccc(C(F)(F)F)cc2)n1 [GW497681] | 7%
70 | O=C(Nc1ccc2c(c1)OCO2)NC1CCN(c2ccnc(Nc3ccc(F)cc3)n2)C1 (stereo not drawn) [GSK1379724] | 0%
71 | Cl.NC(=O)c1cccc(Nc2nccc(Nc3ccc(Oc4cccc(Cl)c4)c(Cl)c3)n2)c1 [GW659008] | 27%
72 | COC(=O)c1c(-c2ccccc2)c2cc(OC)ccc2c(=O)n1Cc1ccccc1 | 0%
